Experiment [1] concerns the target Lysosomal acid glucosylceramidase (Homo sapiens) (UniProt P04062). The experiment in a line: Glucocerebrosidase-p2 (AID 348; in the data active = potency below about 10 µM; note: potency is the fitted concentration of half-maximal effect). The following applies: purified GBA, blue fluorogenic substrate, 40 min. Put shortly:
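Compounds titrated from 0.6 nM upwards against 0.2 nM enzyme in pH 5.9 citric acid/KH2PO4, taurocholate, tween-20; blue fluorogenic substrate 80 uM, 40 min room temperature, stopped and read Ex 365/Em 440 for AC50.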

Experiment [2] is described as follows: AP1 Signaling Pathway (AID 357; active = well fitted curve in either direction with a large enough effect, not every such curve was filed as active;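 note: ME-180 reporter cells stimulated with EGF at its EC50 level; % is set by controls: 0 for no effect and ±100 for the full control effect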). The following applies: ME-180 AP-1-bla reporter, EGF-induced, beta-lactamase ratio, 5 h; at 7.69 µM (top of the series) unless noted. Put shortly:
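Read-out was the 460nm/530nm emission ratio (excitation 405nm) after CCF4 loading for 2.5 hours at room temperature. Cells carried an AP-1-driven beta-lactamase reporter, were stimulated with EC50 EGF plus compound for 5 hours, and AC50 values came from titrations.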

Experiment [3] can be described thus: Stat Signaling Pathway (AID 446; active = well fitted curve in either direction with a large enough effect, not every such curve was filed as active;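 note: ME-180 cervical cancer cells given 40 pM IL-6 alongside compound; SIE-controlled beta-lactamase reporter measured as 460/530 nm FRET emission ratio; % is set by controls: 0 for no effect and ±100 for the full control effect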). The following applies: ME-180 SIE beta-lactamase reporter, IL-6 stimulated, 5 h; at 7.69 µM (top of the series) unless noted. The method, boiled down: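 ME-180 SIE-bla cells; overnight plating; cpd + IL-6 40 pM, 5 h, 37 C; LiveBLAzer 2.5 h RT; 460/530 nm emission ratio. Normalized to 300 pM IL-6 and 125 nM JAK inhibitor controls.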

Experiment [4] concerns the target Glucocorticoid receptor (Homo sapiens) (UniProt P04150). Briefly: GR-EFC Redistribution (AID 451). Note: potency is the fitted concentration of half-maximal effect. The following applies: CHO-K1 GR-EFC translocation, beta-gal luminescence, 2 h. Put shortly: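 CHO-K1 cells expressing nuclear EA and GR-ED fragments of b-gal; compounds titrated up to 46 uM final, 2 h at 37 C. GR nuclear translocation read as complemented b-gal luminescence after 1 h RT detection.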

The target in experiment [5] is Mitogen-activated protein kinase 10 (Mus musculus) (UniProt Q61831). Briefly: JNK3 AlphaScreen Assay (AID 530; active = well fitted curve in either direction with a large enough effect, not every such curve was filed as active;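 note: kinase came from lysate of stimulated human HepG2 cells; signal reports phosphorylation of biotinylated GST-cJun 1-79 at Ser73 with 10 µM ATP; % is set by controls: 0 for no effect and ±100 for the full control effect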). The following applies: JNK3 lysate, c-Jun phosphorylation; series mostly up to 57.1 µM. The method, boiled down:
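Pre-activated (IL-1β/TNFα) JNK3 in HepG2 lysates phosphorylates biotin-GST-cJun(1-79), 10 uM ATP; anti-phospho-cJun(Ser73) AlphaScreen read at room temperature, pH 7.6 Tris buffer. Compounds pre-incubated 15 min as titrations.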
A general note: Bead proximity is the source of the signal in Alpha formats.

For experiment [6], the target named is 3',5'-cyclic-AMP phosphodiesterase 4B (Homo sapiens) (UniProt Q07343). The experiment in a line: qHTS Assay for Inhibitors of PDE-IV (AID 607; active = well fitted activation curve with a large enough effect in the main read-out, with a control signal flat, not every such curve was filed as active; note: % of control where 0% means no effect). The following applies: HEK293 ACTOne CNG channel cells, membrane potential fluorescence; series mostly up to 22.9 µM. The method, boiled down:
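ACTOne HEK293 cells carry a modified cAMP-gated CNG channel and express endogenous PDE4; plated 1000 cells/well, compounds up to 22.9 uM final. Membrane-potential dye fluorescence (ex 535/em 590) was read; parental cells received 10 uM forskolin + 100 uM RO 20-1724.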
A general note: Quantitative high-throughput screening tests each substance at several concentrations.

Experiment [7] addresses Cytochrome P450 2C19 (Homo sapiens) (UniProt P33261). The experiment in a line: qHTS Assay for Inhibitors and Substrates of Cytochrome P450 2C19 (AID 899; active = well fitted curve in the direction sought with a large enough effect; an effect the other way counts as inactive or inconclusive; note: % is set by controls: 0 for no effect and ±100 for the full control effect; nearly all actives have a fitted effect of over 60% in size). The following applies: recombinant CYP2C19, luciferin-H EGE luminescence; series mostly up to 57.1 µM. The method, boiled down: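 Luminescent read-out of luciferin formed from Luciferin-H EGE (10uM, equal to KM). Enzyme 5nM in 50mM KPO4; compound added, 10 min at 37C, then NADPH regenerating system for 60 min at 37C. Full inhibition defined by 57uM ketoconazole.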

The nature of experiment [8]: qHTS Assay for Lipid Storage Modulators (AID 1519). The following applies: Drosophila S3 cells, BODIPY lipid droplet/cell ratio, laser cytometry, cells loaded with oleic acid; for activity change, negative = inhibition: at 57.5 µM (top of the series). The method, boiled down: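 Cells seeded at 5,000 per well were treated with compounds over a concentration series and loaded with oleic acid (400 uM, as added). Lipid droplet fluorescence (488 nm excitation, 500-530 nm channel) was read by laser-scanning cytometry and normalized to 20 uM Triacsin C.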

Experiment [9] in a line: Primary qHTS for small molecule stabilizers of the endoplasmic reticulum resident proteome: Secreted ER Calcium Modulated Protein (SERCaMP) assay (AID 1508630; active = well fitted curve in the direction sought with a large enough effect; an effect the other way counts as inactive or inconclusive; note: % is set by controls: 0 for no effect and ±100 for the full control effect). Conditions: SH-SY5Y GLuc-SERCaMP (Gaussia luciferase released on ER calcium loss) secretion, thapsigargin, luminescence; series mostly up to 38.4 µM. Put shortly:
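GLuc-SERCaMP-expressing SH-SY5Y cells, pretreated 16 h with compound, are challenged with thapsigargin to empty ER calcium stores; after 4 h, coelenterazine is added directly to the medium and luminescence is imaged.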

The target of experiment [10] is Cytochrome P450 1A2 (Homo sapiens) (UniProt P05177). The experiment in a line: p450-cyp1a2 (AID 410).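 For activity change, negative = inhibition: -100% = full effect of reference inhibitor.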 Note: potency is the fitted concentration of half-maximal effect. Conditions: recombinant CYP1A2, luciferin-ME demethylation, luminescence; series mostly up to 57 µM. The method, boiled down:
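Luminescent readout of luciferin formed from Luciferin-ME by human CYP1A2; data normalized against complete inhibition by 57 uM furafylline. Enzyme 20nM, substrate 100uM at Km, 100mM KPO4 buffer, 60 min reaction at room temperature.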

The nature of experiment [11]: NFAT Signaling Pathway (AID 444; active = well fitted curve in either direction with a large enough effect, not every such curve was filed as active). The following applies: Jurkat NFAT-bla M1, carbachol, beta-lactamase ratio, 5 h; at 7.69 µM (top of the series) unless noted. The method, boiled down:
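Jurkat cells with NFAT-driven β-lactamase reporter and co-expressed M1 receptor, stimulated with carbachol (final 1 uM, ~EC50), compound titration, 5 h at 37 °C. CCF4 loaded 1 h at RT; 460/530 nm ratio gave %activity and AC50.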

Experiment [12] addresses Cytochrome P450 3A4 (Homo sapiens) (UniProt P08684). Briefly: qHTS Assay for Inhibitors and Substrates of Cytochrome P450 3A4 (AID 884; active = well fitted curve in the direction sought with a large enough effect; an effect the other way counts as inactive or inconclusive; note: % is set by controls: 0 for no effect and ±100 for the full control effect; nearly all actives have a fitted effect of over 50% in size). Conditions: recombinant CYP3A4, Luciferin-PPXE luminescence; series mostly up to 57.1 µM. Put shortly: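 20 nM human CYP3A4 with 25 uM Luciferin-PPXE (at KM) in 200 mM KPO4, preincubated 10 min with compound; NADPH regeneration started a 60 min RT reaction. Luciferin detected by luminescence, normalized to 57 uM ketoconazole as full inhibition.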

Experiment [13] shares this target. Briefly: qHTS Assay for Activators of Cytochrome P450 3A4 (AID 885; active = well fitted curve in the direction sought with a large enough effect; an effect the other way counts as inactive or inconclusive; note: nearly all actives have a fitted effect of over 65% in size; note: potency is the fitted concentration of half-maximal effect). Conditions: recombinant CYP3A4, Luciferin-PPXE luminescence, 60 min; series mostly up to 57.1 µM. The method, boiled down: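 20nM CYP3A4 + 25uM Luciferin-PPXE (=KM), 200mM KPO4; cpd 10 min RT; NADPH regen, 60 min RT; stop w/ detection buffer, 20 min; luminescence. Normalized to 57 uM ketoconazole.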

Experiment [14] concerns the target Cytochrome P450 2D6 (Homo sapiens) (UniProt P10635). Briefly: qHTS Assay for Inhibitors and Substrates of Cytochrome P450 2D6 (AID 891; active = well fitted curve in the direction sought with a large enough effect; an effect the other way counts as inactive or inconclusive; note: potency is the fitted concentration of half-maximal effect; nearly all actives have a fitted effect of over 60% in size). The following applies: recombinant CYP2D6, luciferin-ME EGE luminescence; series mostly up to 57.1 µM. The method, boiled down:
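Human CYP2D6 (5 nM) with 30 uM Luciferin-ME EGE (at Km) in 100 mM KPO4, compound preincubated 10 min, then NADPH regeneration system for 60 min at room temperature. Luciferin read by luminescence; normalized to 1.43 uM quinidine.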

Experiment [15] concerns the target Glucocorticoid receptor (Homo sapiens) (UniProt P04150). The experiment in a line: GR-GFP Redistribution (AID 450;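 active = compounds whose dose series gives a full or clear partial fitted curve of increased nuclear translocation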; note: potency is the fitted concentration of half-maximal effect). The following applies: U2OS GR-GFP nuclear translocation, laser cytometry, 2 h.
A short description of experiment [16]: Confirmation and Secondary Assay for Modulators of Hemoglobin Beta Chain Splicing at IVS2 654 locus (AID 910; active = well fitted curve in the direction sought with a large enough effect; an effect the other way counts as inactive or inconclusive;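 note: HeLa cells stably carrying EGFP split by mutant beta-globin IVS2-654 intron; % of control where 0% means no effect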). The following applies: HeLa EGFP-654 splicing reporter, GFP fluorescence, 48 h; series mostly up to 38.3 µM. Put shortly:
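HeLa cells stably expressing EGFP interrupted by β-globin IVS2-654 intron, seeded overnight in Opti-MEM/2% FCS, then treated 2 days at 37 °C. Restored splicing read as total peak GFP intensity per well by laser scanning cytometry (488 nm excitation, 500–520 nm emission); 500 nM antisense PNA as control.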

Experiment [17] can be described thus: Confirmation and Secondary Assay for Modulators of Hemoglobin Beta Chain Splicing at IVS2 705 locus (AID 930; active = well fitted curve in the direction sought with a large enough effect; an effect the other way counts as inactive or inconclusive;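 note: HeLa cells stably expressing the EGFP-705 splicing reporter; GFP fluorescence per well restored by corrected splicing of the IVS2-705 intron in EGFP; % of control where 0% means no effect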). Conditions: HeLa EGFP-705 splicing reporter, GFP fluorescence, 48 h; series mostly up to 38.3 µM. The method, boiled down:
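HeLa EGFP-705 reporter; 500 cells/well, o/n 37C 5% CO2; cpd 2 d; 488 ex/500-520 em laser scan; total peak GFP intensity/well. Ref: 500 nM […] antisense PNA.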

Experiment [18] has as its target Ubiquitin carboxyl-terminal hydrolase 1 (Homo sapiens) (UniProt O94782). Briefly: Inhibitors of USP1/UAF1: Pilot qHTS (AID 504865; active = well fitted curve in the direction sought with a large enough effect; an effect the other way counts as inactive or inconclusive;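 note: rhodamine fluorescence freed from ubiquitin-rhodamine substrate followed over time; top concentration of the series differs between compounds; % is set by controls: 0 for no effect and ±100 for the full control effect; nearly all actives have a fitted effect of over 35% in size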). The following applies: purified USP1/UAF1, Ub-rhodamine cleavage fluorescence; series mostly up to 54.9 µM. Put shortly:
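USP1/UAF1 complex (1nM) preincubated with compound 15 min at room temperature, then Ub-Rho substrate (150nM final) added. Fluorescence read kinetically at 480/540 nm, 6 reads every 60 seconds. Buffer: 50mM HEPES pH 7.8, 0.5mM EDTA, 0.1 mg/ml BSA, 1mM TCEP, 0.01% Tween-20.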

The mark [19] stands for this setting: measured here: cell count channel max response.
Setting [20] is: measured here: lipid channel max response.

SMILES strings stand for the structures. Inconclusive results are not listed. The source made the active and inactive calls. Unless noted, calls come from the whole dose curve. A value given as a limit tells only on which side of the number the result lay.

Chain of 3',5'-cyclic-AMP phosphodiesterase 4B (Homo sapiens) (Q07343 whole entry, looked up): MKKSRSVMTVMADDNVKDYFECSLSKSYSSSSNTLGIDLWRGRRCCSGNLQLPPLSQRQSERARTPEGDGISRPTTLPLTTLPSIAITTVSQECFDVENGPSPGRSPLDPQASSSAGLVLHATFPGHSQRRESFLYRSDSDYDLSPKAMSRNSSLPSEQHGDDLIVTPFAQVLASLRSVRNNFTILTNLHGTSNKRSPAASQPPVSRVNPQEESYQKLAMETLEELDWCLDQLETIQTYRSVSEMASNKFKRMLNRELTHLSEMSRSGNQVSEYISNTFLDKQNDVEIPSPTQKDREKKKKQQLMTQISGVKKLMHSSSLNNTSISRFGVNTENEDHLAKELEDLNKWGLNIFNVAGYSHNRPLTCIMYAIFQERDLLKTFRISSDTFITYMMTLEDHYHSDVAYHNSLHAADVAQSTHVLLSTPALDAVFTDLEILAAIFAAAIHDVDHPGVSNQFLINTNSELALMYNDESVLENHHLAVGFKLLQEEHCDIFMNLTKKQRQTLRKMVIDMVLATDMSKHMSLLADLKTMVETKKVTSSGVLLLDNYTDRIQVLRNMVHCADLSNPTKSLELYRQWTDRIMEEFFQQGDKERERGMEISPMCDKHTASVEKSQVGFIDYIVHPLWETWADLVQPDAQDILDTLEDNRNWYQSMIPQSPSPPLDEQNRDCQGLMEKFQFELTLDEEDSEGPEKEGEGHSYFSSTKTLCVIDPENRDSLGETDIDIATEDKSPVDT
Chain of Glucocorticoid receptor (Homo sapiens) (P04150 whole entry, looked up, the tested form may be a part): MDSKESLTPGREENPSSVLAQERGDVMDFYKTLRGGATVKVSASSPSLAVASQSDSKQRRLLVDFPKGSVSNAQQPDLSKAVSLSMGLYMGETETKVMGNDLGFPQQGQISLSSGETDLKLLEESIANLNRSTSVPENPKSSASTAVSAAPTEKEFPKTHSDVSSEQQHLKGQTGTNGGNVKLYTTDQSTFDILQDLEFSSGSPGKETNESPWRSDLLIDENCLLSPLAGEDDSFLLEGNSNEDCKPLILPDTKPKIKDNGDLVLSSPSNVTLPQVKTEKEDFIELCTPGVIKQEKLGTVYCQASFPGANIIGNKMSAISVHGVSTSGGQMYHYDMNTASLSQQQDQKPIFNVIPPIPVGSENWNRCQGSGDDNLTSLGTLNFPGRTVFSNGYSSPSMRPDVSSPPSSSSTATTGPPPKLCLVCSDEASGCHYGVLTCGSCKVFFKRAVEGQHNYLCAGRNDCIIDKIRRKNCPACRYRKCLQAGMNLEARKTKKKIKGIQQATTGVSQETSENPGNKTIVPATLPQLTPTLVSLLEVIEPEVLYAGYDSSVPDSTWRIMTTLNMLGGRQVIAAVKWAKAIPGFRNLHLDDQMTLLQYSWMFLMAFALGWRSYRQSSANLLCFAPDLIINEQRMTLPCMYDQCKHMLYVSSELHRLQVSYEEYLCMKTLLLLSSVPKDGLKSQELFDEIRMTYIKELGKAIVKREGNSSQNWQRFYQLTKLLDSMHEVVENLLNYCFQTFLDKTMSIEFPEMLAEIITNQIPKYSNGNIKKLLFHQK
Chain of Cytochrome P450 1A2 (Homo sapiens) (P05177 whole entry, looked up): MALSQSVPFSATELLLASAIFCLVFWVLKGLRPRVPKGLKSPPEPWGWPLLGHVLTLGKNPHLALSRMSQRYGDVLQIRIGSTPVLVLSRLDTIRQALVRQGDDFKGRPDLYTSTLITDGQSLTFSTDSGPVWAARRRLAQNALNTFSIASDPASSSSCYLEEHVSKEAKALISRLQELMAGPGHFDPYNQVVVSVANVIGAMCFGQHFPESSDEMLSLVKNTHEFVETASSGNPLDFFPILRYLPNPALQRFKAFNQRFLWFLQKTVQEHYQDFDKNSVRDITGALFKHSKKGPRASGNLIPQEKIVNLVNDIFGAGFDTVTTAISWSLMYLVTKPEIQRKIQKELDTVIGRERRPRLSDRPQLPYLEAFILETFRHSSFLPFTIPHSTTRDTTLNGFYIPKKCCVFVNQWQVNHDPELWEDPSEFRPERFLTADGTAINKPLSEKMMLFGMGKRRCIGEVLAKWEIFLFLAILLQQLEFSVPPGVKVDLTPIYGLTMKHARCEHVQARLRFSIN
Chain of Cytochrome P450 3A4 (Homo sapiens) (P08684 whole entry, looked up): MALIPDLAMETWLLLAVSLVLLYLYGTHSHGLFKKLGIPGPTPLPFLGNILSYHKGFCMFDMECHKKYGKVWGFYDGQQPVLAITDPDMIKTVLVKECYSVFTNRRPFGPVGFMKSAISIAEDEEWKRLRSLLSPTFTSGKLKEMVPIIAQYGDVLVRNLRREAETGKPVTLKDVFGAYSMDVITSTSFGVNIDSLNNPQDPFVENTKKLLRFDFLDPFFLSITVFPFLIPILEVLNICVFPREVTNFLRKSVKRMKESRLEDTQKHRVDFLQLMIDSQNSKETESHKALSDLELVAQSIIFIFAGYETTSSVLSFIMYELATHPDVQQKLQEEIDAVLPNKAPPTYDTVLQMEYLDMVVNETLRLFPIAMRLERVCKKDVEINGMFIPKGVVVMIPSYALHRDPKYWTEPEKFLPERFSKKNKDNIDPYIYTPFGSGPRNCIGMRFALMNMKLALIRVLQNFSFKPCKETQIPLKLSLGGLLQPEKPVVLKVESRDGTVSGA
Chain of Lysosomal acid glucosylceramidase (Homo sapiens) (P04062 whole entry, looked up): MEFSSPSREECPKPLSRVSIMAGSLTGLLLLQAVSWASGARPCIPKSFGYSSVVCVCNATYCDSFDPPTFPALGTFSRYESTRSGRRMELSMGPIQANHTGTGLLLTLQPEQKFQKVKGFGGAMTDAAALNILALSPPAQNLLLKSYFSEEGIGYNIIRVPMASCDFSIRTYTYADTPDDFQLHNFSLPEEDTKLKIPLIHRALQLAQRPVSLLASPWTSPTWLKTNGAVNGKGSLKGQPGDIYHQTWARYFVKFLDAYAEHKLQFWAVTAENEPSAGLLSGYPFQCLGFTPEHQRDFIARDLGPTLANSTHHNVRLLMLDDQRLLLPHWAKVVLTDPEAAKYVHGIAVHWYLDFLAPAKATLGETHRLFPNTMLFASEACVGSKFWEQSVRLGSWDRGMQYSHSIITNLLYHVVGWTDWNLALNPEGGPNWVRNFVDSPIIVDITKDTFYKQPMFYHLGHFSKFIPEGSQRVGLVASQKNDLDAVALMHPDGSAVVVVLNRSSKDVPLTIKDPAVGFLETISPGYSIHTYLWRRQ
Chain of Cytochrome P450 2D6 (Homo sapiens) (P10635 whole entry, looked up): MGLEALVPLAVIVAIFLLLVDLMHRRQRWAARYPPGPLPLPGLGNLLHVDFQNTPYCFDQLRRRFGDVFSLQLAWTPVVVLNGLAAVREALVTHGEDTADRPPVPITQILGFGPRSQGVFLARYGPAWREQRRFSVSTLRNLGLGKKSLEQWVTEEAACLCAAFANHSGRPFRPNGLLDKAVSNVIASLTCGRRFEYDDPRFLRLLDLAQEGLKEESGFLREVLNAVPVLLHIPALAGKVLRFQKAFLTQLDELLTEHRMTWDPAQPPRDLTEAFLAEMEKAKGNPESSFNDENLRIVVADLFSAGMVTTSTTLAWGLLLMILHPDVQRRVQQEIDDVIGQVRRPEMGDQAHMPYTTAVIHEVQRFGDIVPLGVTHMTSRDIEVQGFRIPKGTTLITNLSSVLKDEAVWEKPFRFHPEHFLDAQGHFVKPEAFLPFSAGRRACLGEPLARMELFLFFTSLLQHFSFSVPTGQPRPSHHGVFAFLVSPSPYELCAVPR
Chain of Cytochrome P450 2C19 (Homo sapiens) (P33261 whole entry, looked up): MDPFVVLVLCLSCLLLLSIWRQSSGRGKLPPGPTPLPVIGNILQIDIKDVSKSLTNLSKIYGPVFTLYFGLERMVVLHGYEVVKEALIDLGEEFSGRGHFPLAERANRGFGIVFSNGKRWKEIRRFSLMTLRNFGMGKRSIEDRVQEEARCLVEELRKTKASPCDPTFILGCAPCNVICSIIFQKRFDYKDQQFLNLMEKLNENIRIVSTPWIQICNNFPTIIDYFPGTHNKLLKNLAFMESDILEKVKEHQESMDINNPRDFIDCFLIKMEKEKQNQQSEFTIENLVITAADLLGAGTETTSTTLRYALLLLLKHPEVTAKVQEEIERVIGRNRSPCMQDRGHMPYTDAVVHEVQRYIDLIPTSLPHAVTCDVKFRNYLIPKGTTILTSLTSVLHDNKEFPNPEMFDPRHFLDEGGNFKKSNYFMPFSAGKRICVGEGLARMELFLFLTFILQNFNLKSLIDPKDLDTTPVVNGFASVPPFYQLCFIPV
Chain of Ubiquitin carboxyl-terminal hydrolase 1 (Homo sapiens) (O94782 whole entry, looked up): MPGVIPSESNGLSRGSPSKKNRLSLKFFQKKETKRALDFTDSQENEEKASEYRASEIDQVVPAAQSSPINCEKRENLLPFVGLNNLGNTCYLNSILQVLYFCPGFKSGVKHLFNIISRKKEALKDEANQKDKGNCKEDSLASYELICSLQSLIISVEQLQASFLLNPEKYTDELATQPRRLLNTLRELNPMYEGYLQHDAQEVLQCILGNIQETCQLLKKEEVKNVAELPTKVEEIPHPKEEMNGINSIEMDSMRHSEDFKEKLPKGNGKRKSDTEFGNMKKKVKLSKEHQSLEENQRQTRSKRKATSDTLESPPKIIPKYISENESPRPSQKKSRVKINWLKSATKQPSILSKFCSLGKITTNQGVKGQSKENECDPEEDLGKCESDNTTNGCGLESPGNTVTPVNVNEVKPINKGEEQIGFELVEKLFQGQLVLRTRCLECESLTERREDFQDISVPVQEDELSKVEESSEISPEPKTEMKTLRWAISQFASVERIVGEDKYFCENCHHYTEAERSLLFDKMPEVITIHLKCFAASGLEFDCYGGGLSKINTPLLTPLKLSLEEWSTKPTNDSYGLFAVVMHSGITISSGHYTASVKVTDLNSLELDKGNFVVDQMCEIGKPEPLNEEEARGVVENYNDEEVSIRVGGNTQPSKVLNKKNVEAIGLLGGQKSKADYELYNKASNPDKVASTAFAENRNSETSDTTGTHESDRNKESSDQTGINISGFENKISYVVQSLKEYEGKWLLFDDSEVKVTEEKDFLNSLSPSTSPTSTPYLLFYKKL

Take `COC(=O)N1CCC2(CCCN(c3ccncc3)C2)CC1`: the values for the Potency in [1] and in experiment [4] were > 11.4 µM (inactive) and > 46 µM (inactive), respectively. The activity change, negative = inhibition in experiment [2] is -3.28% (inactive); in [8], 5.16% (inactive). Moreover, the activity, negative = inhibition in experiment [3] was 5.05% (inactive). The Potency entry in experiment [5], in experiment [6] and in [7] was “inactive” in each case. Besides, the max response worked out at 21.3% in experiment [8] (setting [19]) and 29.2% in experiment [8] (setting [20]). In [9], the outcome was inactive.
On to `O=C(c1cccc(F)c1)N1CCC2(CC1)CN(c1ccccn1)C2`, for which the Potency is > 11.4 µM (inactive) in experiment [1] and > 46 µM (inactive) in [4]. The results for the activity change, negative = inhibition in [2] and in [8] were 6.77% (inactive) and 6.42% (inactive), respectively. Also, the activity, negative = inhibition in experiment [3] is -12.3% (inactive). Moreover, the Potency entry in [6] is “inactive”. Further, the max response in experiment [8] (setting [19]) stood at 17.7%; in [8] (setting [20]), 16%. In addition, the result in [9] was inactive.
With `CS(=O)(=O)N1CCC2(CC1)CN(C(c1ccccc1)c1ccccc1)C2`, the Potency in experiment [1] is > 11.4 µM (inactive); in experiment [4] it was > 46 µM (inactive); in experiment [13], 15.8 µM (active); in [14], 2.51 µM (active). Besides, the Potency result in [10], in experiment [5], in experiment [6] and in [12] was “inactive” throughout. The activity change, negative = inhibition in experiment [11] is -0.932% (inactive); in experiment [8] it was -2.92% (inactive). The activity, negative = inhibition in experiment [3] is -5.62% (inactive). The max response was -5.26% in experiment [8] (setting [19]) and -3.93% in experiment [8] (setting [20]). Moreover, the result in experiment [9] was inactive.
Regarding `COc1ccc(C(=O)N2CCC3(CCN(Cc4ccc(C#N)cc4)CC3)CC2)cc1`, the Potency is > 11.4 µM (inactive) in experiment [1], 12.6 µM (active) in [10] and > 46 µM (inactive) in [4]. For the same molecule, the activity, negative = inhibition in [3] was 0.785% (inactive). In addition, the Potency entry in experiment [5] and in [6] was “inactive” each time. The activity change, negative = inhibition in experiment [8] was 1.02% (inactive). Besides, the max response in experiment [8] (setting [19]) stood at 16.6%; in experiment [8] (setting [20]) it was 21%. The outcome in experiment [9] was inactive.
As to `COc1ccc(CNc2nc(-c3ccc(C(=O)N(C)C)cc3)nc3ccccc23)c(OC)c1`, the Potency in experiment [1] was > 11.4 µM (inactive); in experiment [10], 15.8 µM (active); in experiment [15], > 46 µM (inactive); in experiment [4] it was > 46 µM (inactive). Also, the Potency result in [5], in experiment [13], in experiment [16] and in [18] was “inactive” each time. Also, the outcome in experiment [17] and in [9] was inactive. The activity change, negative = inhibition in [8] was 6.93% (inactive). Further, the max response in [8] (setting [19]) was -11.3%; in experiment [8] (setting [20]), 8.44%.
As for `COCC(=O)N1CCC2(CC1)CCN(c1ncccn1)CC2`, the Potency in experiment [1] is > 11.4 µM (inactive); in experiment [4] it was > 46 µM (inactive). Further, the Potency result in experiment [10], in experiment [5] and in [6] was “inactive” throughout. The values for the activity change, negative = inhibition in experiment [11] and in experiment [8] were 16.6% (inactive) and 3.55% (inactive), respectively. For the same molecule, the activity, negative = inhibition in experiment [3] is -0.157% (inactive). For the same molecule, the max response in [8] (setting [19]) was 11.8%; in [8] (setting [20]) it was 17.5%. The result in [9] was inactive.
`COC(=O)N1CCC2(CC1)CN(c1ccc(-c3ccccc3)cc1)C2`: the Potency in experiment [1] is > 11.4 µM (inactive); in experiment [10], 1.26 µM (active); in experiment [4], > 46 µM (inactive); in [13] it was 3.16 µM (active). The activity change, negative = inhibition in experiment [11] was 15.9% (inactive); in experiment [8], 5.19% (inactive). Besides, the activity, negative = inhibition in experiment [3] was -8.46% (inactive). For the same molecule, the Potency result in [5], in experiment [6] and in [12] was “inactive” in each case. The max response was -7.69% in [8] (setting [19]) and 0.422% in experiment [8] (setting [20]). Also, in [9], the outcome was inactive.

Values taken from PubChem BioAssay (NCATS).
